SMILES strings stand for the structures. Among all 360,000 compounds or so, about 1,600 (0.44%) were called active. This is one part of a sample in which actives are shown more often than they occur.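 The calls were made as follows: active = inhibition above the screen-wide average plus 3 SD (cut at about 13% in these data); inactive = the rest.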

Sequence of Galanin receptor type 3 (Homo sapiens) (O60755 1-299 limits assumed): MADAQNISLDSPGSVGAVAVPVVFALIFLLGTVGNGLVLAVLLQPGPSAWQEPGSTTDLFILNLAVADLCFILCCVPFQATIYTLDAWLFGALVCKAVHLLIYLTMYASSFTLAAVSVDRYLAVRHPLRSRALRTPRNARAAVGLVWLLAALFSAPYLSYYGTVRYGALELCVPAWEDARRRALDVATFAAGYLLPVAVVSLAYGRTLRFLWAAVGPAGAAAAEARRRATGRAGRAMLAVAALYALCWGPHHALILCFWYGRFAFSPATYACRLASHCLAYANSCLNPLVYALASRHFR

This test concerns the target Galanin receptor type 3 (Homo sapiens) (UniProt O60755). Description: blockers of human galanin receptor 3 – cell-based, fluorescence readout, primary screen (AID 651719).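 Also: forskolin and galanin both at EC90 stimulate the cells; cAMP rise reported by CNG channel membrane potential dye signal; 0% = forskolin plus galanin with DMSO and 100% = forskolin alone.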 The following applies: HEK293 GalR3-CNG cAMP membrane potential fluorescence; at 3 µM; stronger effect = higher value; galR3 body fused to GalR1 C-terminus.
With `Nc1nc2c(ncn2[C@@H]2O[C@H](C(=O)N[C@H](Cc3ccccc3)C(=O)NCC3CCCCC3)[C@@H](O)[C@H]2O)c(=O)[nH]1`, the inhibition – broadly, the drop in the measured response relative to a control, in per cent – was -7.48% (inactive).
As for `Cc1ccc(F)cc1NC(=O)CSCc1c(C)noc1C`, the inhibition is -4.98% (inactive).
On to `COc1cc(C(=S)NC2CCCCC2)ccc1O`, for which the inhibition is -5.5% (inactive).
Take `CC(C)OC(=O)CC(=O)CC(O)c1cccc([N+](=O)[O-])c1` (configuration not stated): the inhibition is -6.46% (inactive).
To `O=C(NC(Nc1nc2ccc([N+](=O)[O-])cc2s1)(C(F)(F)F)C(F)(F)F)c1ccccc1` belongs 20% (active); to `COc1ccccc1NC(=S)N1CCN(C(c2ccccc2)c2ccccc2)CC1`, -3.76% (inactive).
To `COc1ccc(C2OCC3(CO2)SC(=O)NC3=O)cc1OC` (configuration not stated) belongs -2.1% (inactive); to `CCOC(=O)CNC(=O)N(C)[C@H]1C[C@H]2c3[nH]c4c(-c5ccc6c(c5)OCO6)cccc4c3CCN2C(=O)[C@H]1[C@H](C)O`, -5.71% (inactive).
`CCN(CC(=O)Nc1cc(Cl)ccc1C)C(=O)CSCc1ccccc1`: the inhibition is -6.08% (inactive).
`CC(=O)N1C[C@@H](CO)[C@@H](N(C)C(=O)C(C)(C)C)C[C@H]1c1ccccc1Br`: the inhibition is -3.56% (inactive).
To `COC(=O)c1ccc(COC(=O)c2cnc(Cl)c(Cl)c2)cc1` belongs -9.03% (inactive); to `Cn1c(N)c(C(=O)COC(=O)c2ccc3ccccc3c2)c(=O)n(C)c1=O`, -4.21% (inactive).
To `CC(=O)N1CCCc2cc(S(=O)(=O)N3CCCC(C(=O)N4CCN(c5cccc(Cl)c5)CC4)C3)ccc21` (configuration not stated) belongs 77.3% (active); to `C=CC[C@]12C[C@@]3(O[C@H](c4ccc(C(F)(F)F)cc4)N=C3C[C@H](c3ccc(OC)cc3)[C@H]1C)N(C1CCN(Cc3ccccc3)CC1)C2=O`, -4.57% (inactive).
To `C=CCN1C(=O)N(Cc2ccccc2)c2ccccc2S1(=O)=O` belongs -6.64% (inactive); to `COC(=O)[C@]1(Cc2ccccc2)NC=C(C(=O)c2ccccc2)[C@@H]1c1cccc(OC)c1`, -6.78% (inactive); to `Nc1ncnc2c1ncn2C1OC(CO)CC1O` (configuration not stated), 53.3% (active).
For the molecule `COc1ccc(N2CCN(C(=O)c3ccccc3NC(=O)C3=C(C)OCCS3)CC2)cc1`, the inhibition was -6.97% (inactive).
Under `COc1cccc(-c2cc(CNC(=O)[C@@H](Cc3ccccc3)NC(=O)[C@H]3O[C@@H](n4cnc(C(N)=O)n4)[C@H](O)[C@@H]3O)no2)c1` stands -7.28% (inactive).
Under `O=C(Nc1ccc(CSc2ccccc2)cc1)c1ccc(CN2CCOCC2)cc1` stands 95.3% (active); under `CCCCNc1cccc2c1S(=O)(=O)N[C@@H](C)CO2`, 0.83% (inactive); under `O=C(/C=C/c1c(Cl)cccc1Cl)NCc1ccccc1`, -6.6% (inactive).
`CC(=NNC(N)=O)c1ccc(Cl)c(-n2cccc2)c1`: the inhibition is -8.67% (inactive).
Under `COC(=O)c1nc(NC(=O)c2ccc(C(C)(C)C)cc2)n[nH]1` stands -1.62% (inactive).
To `CC(C)CNc1cccc2c1S(=O)(=O)N[C@H](CC(C)C)CO2` belongs -4.83% (inactive); to `COC(=O)C(C(=O)OC)c1ccccc1NS(=O)(=O)c1cccc2ccccc12`, -6.36% (inactive); to `O=C(O)Cn1c(Cc2ccccc2)nc2ccccc21`, -10.6% (inactive).
Regarding `CC(=O)c1ccc(NC(=O)C(C)N(C)CC(=O)Nc2ccccc2Cl)cc1` (configuration not stated), the inhibition was -3.44% (inactive).
Under `C[C@H]1CN([C@@H](C)CO)C(=O)CCCn2nncc2CO[C@@H]1CN(C)C(=O)Nc1ccc(N2CCN(C)CC2)cc1` stands -5.34% (inactive); under `CCN(CC(=O)NCc1ccc(Cl)cc1)C(=O)CSc1ccccc1`, 46.6% (active); under `Brc1ccc(OCCn2ccnc2)cc1`, 0.74% (inactive).
On to `Cn1nccc1C(=O)NC1CCCc2c1cnn2-c1ccccc1F` (configuration not stated), for which the inhibition was 103% (active).
On to `C[C@H](O)[C@@H]1C(=O)N2CCc3c([nH]c4c(-c5ccc6c(c5)OCO6)cccc34)[C@@H]2C[C@@H]1N(C)C(=O)c1ccco1`, for which the inhibition is -7.36% (inactive).
To `Nc1nc2c(ncn2[C@@H]2O[C@H](C(=O)N[C@@H](Cc3ccccc3)C(=O)NCc3ccccc3)[C@@H](O)[C@H]2O)c(=O)[nH]1` belongs -5.49% (inactive); to `O=C(Nc1ccccc1C(=O)N1CCOCC1)c1ccc(CSc2ccccc2)cc1`, -0.11% (inactive).
To `COCc1[nH]nc2c1C(c1ccccc1)N(c1ccccc1)C2=O` (configuration not stated) belongs -6.8% (inactive); to `COc1cccc(CC(=O)N2CCN(C(=O)C(=O)c3cccc(C(F)(F)F)c3)CC2)c1`, 1.16% (inactive).

The values above are taken from PubChem BioAssay AID651719 (The Scripps Research Institute Molecular Screening Center, 2012).
